Test results from the supplement of paper PMC11732987, “Enantioselective OTUD7B fragment discovery through chemoproteomics screening and high-throughput optimisation” (Communications Chemistry, 2025).

Tests used:
Assay in all cases: log2 ratio of Biotin-Ahx-Ub-VS probe labelling (fragment/DMSO); higher = less target engagement (more negative = stronger competition), active = hit call of the paper (q ≤ 0.05, log2 ratio ≤ -1)
Settings in all cases: compound concentration: 200 uM; treatment time: 3 h
[1] = target: T1, OTUD6B (UniProt Q8N6M0)
T1 sequence (whole entry): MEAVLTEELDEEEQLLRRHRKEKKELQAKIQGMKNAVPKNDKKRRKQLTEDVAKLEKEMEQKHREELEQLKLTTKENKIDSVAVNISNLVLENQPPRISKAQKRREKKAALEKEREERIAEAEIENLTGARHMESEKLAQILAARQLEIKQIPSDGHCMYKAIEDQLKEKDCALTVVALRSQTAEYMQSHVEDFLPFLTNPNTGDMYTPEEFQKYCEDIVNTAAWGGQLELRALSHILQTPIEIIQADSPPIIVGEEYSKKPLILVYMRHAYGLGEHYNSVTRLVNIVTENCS
Method in brief: (§1)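 Fragment (200 µM) or vehicle was incubated for 3 h with triplicate HEK293T lysate samples of 495 µg, which were then treated with Biotin-Ahx-Ub-VS at 0.5 µM final for 1 h. Labelled DUBs were enriched on NeutrAvidin, digested with LysC and trypsin, and analysed by diaPASEF LC-MS/MS. Values are average log2 fragment/vehicle ratios from an unpaired t-test on global-median-normalised Spectronaut label-free quantities, using proteins with ≥2 unique peptides.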

[2] = target: T2, OTUD7B (UniProt Q6GQQ9)
T2 sequence (whole entry): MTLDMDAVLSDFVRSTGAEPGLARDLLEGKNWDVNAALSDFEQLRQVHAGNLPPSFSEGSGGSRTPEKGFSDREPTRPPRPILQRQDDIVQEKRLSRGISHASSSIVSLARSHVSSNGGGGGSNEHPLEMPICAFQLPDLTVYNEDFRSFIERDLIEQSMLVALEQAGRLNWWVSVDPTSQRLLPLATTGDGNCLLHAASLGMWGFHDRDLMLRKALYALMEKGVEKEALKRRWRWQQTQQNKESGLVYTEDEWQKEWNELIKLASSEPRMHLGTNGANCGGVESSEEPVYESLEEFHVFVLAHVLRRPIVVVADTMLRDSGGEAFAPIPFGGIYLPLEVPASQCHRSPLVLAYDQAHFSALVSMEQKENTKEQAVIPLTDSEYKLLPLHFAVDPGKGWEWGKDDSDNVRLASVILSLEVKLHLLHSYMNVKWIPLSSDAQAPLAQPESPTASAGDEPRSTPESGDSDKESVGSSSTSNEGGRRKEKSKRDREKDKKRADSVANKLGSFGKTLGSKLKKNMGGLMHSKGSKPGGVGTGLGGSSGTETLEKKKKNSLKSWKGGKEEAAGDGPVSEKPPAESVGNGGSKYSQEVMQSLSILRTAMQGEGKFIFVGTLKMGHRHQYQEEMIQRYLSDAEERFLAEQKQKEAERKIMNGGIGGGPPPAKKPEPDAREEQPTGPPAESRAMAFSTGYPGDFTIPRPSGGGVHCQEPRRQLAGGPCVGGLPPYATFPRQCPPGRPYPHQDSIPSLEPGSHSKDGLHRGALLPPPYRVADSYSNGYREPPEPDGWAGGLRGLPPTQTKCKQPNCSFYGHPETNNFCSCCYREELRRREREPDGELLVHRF
Method in brief: as §1

[3] = target: PRPF8 (UniProt Q6P2Q9)
Method in brief: as §1

[4] = target: T3, PSMD7 (UniProt P51665)
T3 sequence (whole entry): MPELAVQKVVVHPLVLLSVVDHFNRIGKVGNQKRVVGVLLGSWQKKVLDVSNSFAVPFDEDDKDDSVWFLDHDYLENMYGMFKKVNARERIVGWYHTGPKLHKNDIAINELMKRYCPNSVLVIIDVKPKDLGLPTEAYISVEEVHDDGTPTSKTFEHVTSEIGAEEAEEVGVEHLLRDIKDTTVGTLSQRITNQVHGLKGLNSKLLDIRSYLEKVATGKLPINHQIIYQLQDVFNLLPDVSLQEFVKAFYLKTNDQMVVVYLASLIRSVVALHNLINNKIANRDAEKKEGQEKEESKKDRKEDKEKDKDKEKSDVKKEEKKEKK
Method in brief: as §1

[5] = target: UCHL1 (UniProt P09936)
Method in brief: as §1

[6] = target: T4, UCHL3 (UniProt P15374)
T4 sequence (whole entry): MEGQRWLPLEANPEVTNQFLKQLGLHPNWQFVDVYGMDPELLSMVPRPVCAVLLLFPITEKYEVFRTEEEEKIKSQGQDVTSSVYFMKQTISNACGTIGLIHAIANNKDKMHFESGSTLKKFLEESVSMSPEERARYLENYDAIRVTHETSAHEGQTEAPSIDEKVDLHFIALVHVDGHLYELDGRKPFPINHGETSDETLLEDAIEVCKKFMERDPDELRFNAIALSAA
Method in brief: as §1

[7] = target: T5, UCHL5 (UniProt Q9Y5K5)
T5 sequence (whole entry): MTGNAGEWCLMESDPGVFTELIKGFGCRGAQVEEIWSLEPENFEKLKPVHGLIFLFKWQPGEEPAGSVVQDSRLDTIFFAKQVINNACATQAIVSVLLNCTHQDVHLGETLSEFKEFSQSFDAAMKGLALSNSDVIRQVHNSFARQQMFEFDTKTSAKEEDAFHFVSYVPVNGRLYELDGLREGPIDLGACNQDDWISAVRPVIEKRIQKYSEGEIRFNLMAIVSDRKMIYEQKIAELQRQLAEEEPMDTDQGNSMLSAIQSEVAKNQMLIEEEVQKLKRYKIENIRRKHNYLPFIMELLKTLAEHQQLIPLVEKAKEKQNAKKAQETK
Method in brief: as §1

[8] = target: USP10 (UniProt Q14694)
Method in brief: as §1

[9] = target: T6, USP15 (UniProt Q9Y4E8)
T6 sequence (whole entry): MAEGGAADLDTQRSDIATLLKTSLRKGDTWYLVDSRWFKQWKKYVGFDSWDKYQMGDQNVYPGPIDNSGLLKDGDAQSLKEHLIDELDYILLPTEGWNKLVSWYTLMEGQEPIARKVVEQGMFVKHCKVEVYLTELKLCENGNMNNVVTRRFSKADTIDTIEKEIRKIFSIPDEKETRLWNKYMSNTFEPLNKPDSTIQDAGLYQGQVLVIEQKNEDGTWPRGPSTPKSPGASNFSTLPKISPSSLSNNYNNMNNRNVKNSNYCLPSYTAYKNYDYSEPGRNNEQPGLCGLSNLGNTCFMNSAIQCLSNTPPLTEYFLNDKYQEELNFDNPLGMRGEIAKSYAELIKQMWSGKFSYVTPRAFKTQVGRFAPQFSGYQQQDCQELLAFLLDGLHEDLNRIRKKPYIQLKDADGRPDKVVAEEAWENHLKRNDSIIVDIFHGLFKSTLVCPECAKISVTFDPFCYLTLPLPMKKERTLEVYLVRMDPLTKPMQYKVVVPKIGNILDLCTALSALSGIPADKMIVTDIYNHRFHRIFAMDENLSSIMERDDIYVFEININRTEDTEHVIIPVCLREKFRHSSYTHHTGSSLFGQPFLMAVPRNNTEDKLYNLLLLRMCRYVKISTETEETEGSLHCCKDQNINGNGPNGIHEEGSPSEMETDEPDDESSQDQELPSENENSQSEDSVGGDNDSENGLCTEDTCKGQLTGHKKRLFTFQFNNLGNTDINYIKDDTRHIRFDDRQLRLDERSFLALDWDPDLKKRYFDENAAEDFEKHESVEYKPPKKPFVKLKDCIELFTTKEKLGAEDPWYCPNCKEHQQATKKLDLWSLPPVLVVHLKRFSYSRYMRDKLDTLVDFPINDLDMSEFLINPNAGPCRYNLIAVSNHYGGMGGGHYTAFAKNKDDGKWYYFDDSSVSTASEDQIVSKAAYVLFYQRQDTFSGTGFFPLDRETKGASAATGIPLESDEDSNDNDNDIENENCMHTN
Method in brief: as §1

[10] = target: USP16 (UniProt Q9Y5T5)
Method in brief: as §1

Measured: log2 ratio of Biotin-Ahx-Ub-VS probe labelling

Chain of UCHL1 (P09936 whole entry, looked up): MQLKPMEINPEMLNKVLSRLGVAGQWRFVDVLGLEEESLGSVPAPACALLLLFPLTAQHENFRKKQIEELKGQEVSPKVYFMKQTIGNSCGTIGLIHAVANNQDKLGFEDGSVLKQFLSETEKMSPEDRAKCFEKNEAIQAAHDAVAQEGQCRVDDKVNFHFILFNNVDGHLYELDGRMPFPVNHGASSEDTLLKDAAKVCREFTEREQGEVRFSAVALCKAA
Chain of USP16 (Q9Y5T5 whole entry, looked up): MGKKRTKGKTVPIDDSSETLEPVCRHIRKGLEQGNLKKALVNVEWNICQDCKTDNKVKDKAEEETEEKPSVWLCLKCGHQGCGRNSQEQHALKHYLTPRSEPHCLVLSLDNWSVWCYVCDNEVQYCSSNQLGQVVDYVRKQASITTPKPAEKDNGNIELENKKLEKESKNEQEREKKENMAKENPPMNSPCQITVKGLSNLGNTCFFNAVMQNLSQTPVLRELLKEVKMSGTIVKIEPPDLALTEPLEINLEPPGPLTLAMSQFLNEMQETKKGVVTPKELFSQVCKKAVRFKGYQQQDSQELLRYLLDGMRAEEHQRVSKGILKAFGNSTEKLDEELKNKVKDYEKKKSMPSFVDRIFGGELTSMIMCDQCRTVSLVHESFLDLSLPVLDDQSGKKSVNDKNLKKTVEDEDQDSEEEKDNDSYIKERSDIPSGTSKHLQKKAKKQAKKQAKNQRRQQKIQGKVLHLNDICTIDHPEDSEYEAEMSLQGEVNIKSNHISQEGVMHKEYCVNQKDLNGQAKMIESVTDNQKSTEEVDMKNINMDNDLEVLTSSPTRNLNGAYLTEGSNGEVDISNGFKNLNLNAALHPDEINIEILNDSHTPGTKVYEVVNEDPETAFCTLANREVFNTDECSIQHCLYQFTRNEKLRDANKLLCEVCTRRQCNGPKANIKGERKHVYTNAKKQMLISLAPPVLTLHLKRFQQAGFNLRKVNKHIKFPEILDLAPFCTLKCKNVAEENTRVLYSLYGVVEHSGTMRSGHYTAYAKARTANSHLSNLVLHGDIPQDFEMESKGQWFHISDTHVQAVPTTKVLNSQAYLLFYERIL
Chain of USP10 (Q14694 whole entry): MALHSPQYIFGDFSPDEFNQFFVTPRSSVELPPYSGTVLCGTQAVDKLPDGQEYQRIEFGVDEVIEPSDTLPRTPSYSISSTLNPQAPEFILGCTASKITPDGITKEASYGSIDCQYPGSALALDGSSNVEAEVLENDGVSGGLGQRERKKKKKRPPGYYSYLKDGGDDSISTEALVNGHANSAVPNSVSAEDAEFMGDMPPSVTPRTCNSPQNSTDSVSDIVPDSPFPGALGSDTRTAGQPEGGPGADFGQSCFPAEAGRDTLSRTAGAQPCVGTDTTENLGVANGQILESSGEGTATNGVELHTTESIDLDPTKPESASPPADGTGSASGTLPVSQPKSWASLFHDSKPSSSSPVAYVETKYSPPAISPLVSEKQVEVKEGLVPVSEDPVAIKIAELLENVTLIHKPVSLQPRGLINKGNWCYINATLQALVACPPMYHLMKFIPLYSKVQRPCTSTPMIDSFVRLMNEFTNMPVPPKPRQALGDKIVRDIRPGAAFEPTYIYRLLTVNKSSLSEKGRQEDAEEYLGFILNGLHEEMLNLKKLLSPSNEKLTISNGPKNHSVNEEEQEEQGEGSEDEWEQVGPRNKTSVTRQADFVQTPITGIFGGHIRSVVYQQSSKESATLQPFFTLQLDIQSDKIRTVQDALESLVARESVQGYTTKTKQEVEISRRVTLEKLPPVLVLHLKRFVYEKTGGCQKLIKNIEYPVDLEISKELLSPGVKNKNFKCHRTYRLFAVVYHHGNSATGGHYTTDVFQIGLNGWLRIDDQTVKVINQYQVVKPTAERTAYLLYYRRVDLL

O=C(CCl)Nc1cccc(NC(=O)c2ccccc2)c1
inactive: [1] 0.292 | [2] -0.595 | [3] 0.0439 | [4] 0.102 | [6] -0.427 | [7] 0.221 | [8] -0.0488 | [9] -0.0163 | [10] 0.163
active: [5] -1.07
